For 21 molecules, log fold change Tl+ flux results are on record in PubChem BioAssay.

Each structure is given as a SMILES string. Unmarked numbers belong to inactive results. Activity calls are given as the source filed them.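 Rule for the calls: active = thallium flux through the channel raised or lowered by more than 3 SD from vehicle-only wells, actives on both sides; inactive = the rest.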

The first experiment has as its system R275C/beta4. As to the kind of experiment: BK channel mutant inhibitors and activators – cell-based, U2OS BacMam, thallium flux, beta subunits, selectivity assay, profiling panel (AID 1259406).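 Note: initial slope of Thallos dye fluorescence rise after thallium is added; log ratio against the mean of 0.3% DMSO vehicle wells on the same plate.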 The note with it: U2OS BacMam BK variants, at 30 µM.
For `O=C1N=C(O)CN1N=Cc1ccc(-c2ccc([N+](=O)[O-])cc2)o1`, the log fold change Tl+ flux is 0.0532.
On the same count and under the same terms, under `CC(=O)O[C@@]12CO[C@@H]1C[C@H](O)[C@@]1(C)C(=O)[C@H](O)C3=C(C)[C@@H](OC(=O)[C@H](O)[C@@H](NC(=O)OC(C)(C)C)c4ccccc4)C[C@](O)([C@@H](OC(=O)c4ccccc4)[C@H]21)C3(C)C` stands 0.0296.
The same measure, in the same setting: next, `CC1c2cccc(O)c2C(O)=C2C(=O)[C@]3(O)C(O)=C(C(N)=O)C(=O)[C@@H](N(C)C)[C@@H]3C[C@@H]21` (some centres not stated): 0.0272; `CO[C@H]1C=CO[C@@]2(C)Oc3c(C)c(O)c4c(O)c(c(C=NN5CCN(C6CCCC6)CC5)c(O)c4c3C2=O)NC(=O)C(C)=CC=C[C@H](C)[C@H](O)[C@@H](C)[C@@H](O)[C@@H](C)[C@H](OC(C)=O)[C@@H]1C`: 0.28 (active); `C=CC1=C(C(=O)O)N2C(=O)[C@@H](NC(=O)C(=NO)c3csc(N)n3)[C@H]2SC1`: 0.0002.
On the same count and under the same terms, next, `C[C@H]1O[C@@H](O[C@H]2[C@@H](O)C[C@H](O[C@H]3[C@@H](O)C[C@H](O[C@H]4CC[C@@]5(C)[C@H](CC[C@@H]6[C@@H]5C[C@@H](O)[C@]5(C)C(C7=CC(=O)OC7)CC[C@]65O)C4)O[C@@H]3C)O[C@@H]2C)C[C@H](O)[C@@H]1O` (some centres not stated): -0.0475; `CON=C(C(=O)N[C@@H]1C(=O)N2C(C(=O)O)=C(COC(N)=O)CS[C@H]12)c1ccco1`: 0.0531.
Regarding `Cc1cc(=O)oc2cc(NC(=O)C3CCC(=O)N3)ccc12` (configuration not stated), the log fold change Tl+ flux is -0.0203.
Same read-out and setting: next, `N[C@@H](C(=O)N[C@@H]1C(=O)N2C(C(=O)O)=C(CSc3cn[nH]n3)CS[C@H]12)c1ccc(O)cc1` (tested in a mixture with another compound): -0.00667; `CN1CCN2c3ncccc3Cc3ccccc3[C@@H]2C1`: 0.023.
Still for that read-out and setting: next, `C=CC[C@@H]1C=C(C)C[C@H](C)C[C@H](OC)[C@H]2O[C@@](O)(C(=O)C(=O)N3CCCC[C@H]3C(=O)O[C@H](/C(C)=C/[C@@H]3CC[C@@H](O)[C@H](OC)C3)[C@H](C)[C@@H](O)CC1=O)[C@H](C)C[C@@H]2OC`: 0.467 (active); `CO[C@H]1C=CO[C@@]2(C)Oc3c(C)c(O)c4c(O)c(c5c(c4c3C2=O)NC2(CCN(CC(C)C)CC2)N=5)=NC(=O)C(C)=CC=C[C@H](C)[C@H](O)[C@@H](C)[C@@H](O)[C@@H](C)[C@H](OC(C)=O)[C@@H]1C`: 0.0214.
Same read-out and setting: next, `CN(C)S(=O)(=O)c1ccc2c(c1)/C(=C\CCN1CCNCC1)c1ccccc1S2`: 0.0353; `C[C@]12C=CC(=O)C=C1CC[C@@H]1[C@@H]2[C@@H](O)C[C@@]2(C)[C@H]1CC[C@]2(O)C(=O)COC(=O)CCC(=O)O`: -0.0167.
For `CO[C@H]1C=CO[C@@]2(C)Oc3c(C)c(O)c4c(O)c(c5c(nc6cc(C)ccn65)c4c3C2=O)NC(=O)C(C)=CC=C[C@H](C)[C@H](O)[C@@H](C)[C@@H](O)[C@@H](C)[C@H](OC(C)=O)[C@@H]1C`, the log fold change Tl+ flux is -0.0127.
The same measure, in the same setting: next, `CC(C)CC(NC(=O)C(COC(C)(C)C)NC(=O)C(Cc1ccc(O)cc1)NC(=O)C(CO)NC(=O)C(Cc1c[nH]c2ccccc12)NC(=O)C(Cc1cnc[nH]1)NC(=O)C1CCC(=O)N1)C(=O)N[C@@H](CCCN=C(N)N)C(=O)N1CCCC1C(=O)NNC(N)=O` (some centres not stated): -0.0787; `CCN(CC)CCOc1ccc(C(=C(Cl)c2ccccc2)c2ccccc2)cc1`: 0.493 (active).
With `CO[C@H]1/C=C/O[C@@]2(C)Oc3c(C)c(O)c4c(O)c(c(C=NN5CCN(C6CCCC6)CC5)c(O)c4c3C2=O)NC(=O)/C(C)=C\C=C\[C@H](C)[C@H](O)[C@@H](C)[C@@H](O)[C@@H](C)[C@H](OC(C)=O)[C@@H]1C`, the log fold change Tl+ flux was 0.283 (active).
The same measure, in the same setting: next, `O=C1CN(N=Cc2ccc([N+](=O)[O-])o2)C(=O)N1`: -0.0417.
`C=CC1=C(C(=O)O)N2C(=O)[C@@H](NC(=O)C(=NOCC(=O)O)c3csc(N)n3)[C@H]2SC1`: the log fold change Tl+ flux is 0.0168.
The same measure, in the same setting: next, `COCC1=C(C(=O)OC(C)OC(=O)OC(C)C)N2C(=O)[C@@H](NC(=O)C(=NOC)c3csc(N)n3)[C@H]2SC1` (some centres not stated): 0.0115.

The test system of the next experiment is R275C/Slo1WT/beta2. The experiment is described as above. Particulars: U2OS BacMam BK variants, at 30 µM.
For the molecule `O=C1N=C(O)CN1N=Cc1ccc(-c2ccc([N+](=O)[O-])cc2)o1`, the log fold change Tl+ flux is 0.0367.
For the molecule `CC(=O)O[C@@]12CO[C@@H]1C[C@H](O)[C@@]1(C)C(=O)[C@H](O)C3=C(C)[C@@H](OC(=O)[C@H](O)[C@@H](NC(=O)OC(C)(C)C)c4ccccc4)C[C@](O)([C@@H](OC(=O)c4ccccc4)[C@H]21)C3(C)C`, the log fold change Tl+ flux was 0.000404.
Still for that read-out and setting: under `CC1c2cccc(O)c2C(O)=C2C(=O)[C@]3(O)C(O)=C(C(N)=O)C(=O)[C@@H](N(C)C)[C@@H]3C[C@@H]21` (some centres not stated) stands 0.0157; under `CO[C@H]1C=CO[C@@]2(C)Oc3c(C)c(O)c4c(O)c(c(C=NN5CCN(C6CCCC6)CC5)c(O)c4c3C2=O)NC(=O)C(C)=CC=C[C@H](C)[C@H](O)[C@@H](C)[C@@H](O)[C@@H](C)[C@H](OC(C)=O)[C@@H]1C`, 0.00833; under `C=CC1=C(C(=O)O)N2C(=O)[C@@H](NC(=O)C(=NO)c3csc(N)n3)[C@H]2SC1`, 0.0335.
On the same count and under the same terms, under `C[C@H]1O[C@@H](O[C@H]2[C@@H](O)C[C@H](O[C@H]3[C@@H](O)C[C@H](O[C@H]4CC[C@@]5(C)[C@H](CC[C@@H]6[C@@H]5C[C@@H](O)[C@]5(C)C(C7=CC(=O)OC7)CC[C@]65O)C4)O[C@@H]3C)O[C@@H]2C)C[C@H](O)[C@@H]1O` (some centres not stated) stands 0.0268.
The same measure, in the same setting: under `CON=C(C(=O)N[C@@H]1C(=O)N2C(C(=O)O)=C(COC(N)=O)CS[C@H]12)c1ccco1` stands 0.0179; under `Cc1cc(=O)oc2cc(NC(=O)C3CCC(=O)N3)ccc12` (configuration not stated), -0.0148.
Regarding `N[C@@H](C(=O)N[C@@H]1C(=O)N2C(C(=O)O)=C(CSc3cn[nH]n3)CS[C@H]12)c1ccc(O)cc1` (tested in a mixture with another compound), the log fold change Tl+ flux is 0.00247.
Regarding `CN1CCN2c3ncccc3Cc3ccccc3[C@@H]2C1`, the log fold change Tl+ flux is -0.0289.
The same measure, in the same setting: next, `C=CC[C@@H]1C=C(C)C[C@H](C)C[C@H](OC)[C@H]2O[C@@](O)(C(=O)C(=O)N3CCCC[C@H]3C(=O)O[C@H](/C(C)=C/[C@@H]3CC[C@@H](O)[C@H](OC)C3)[C@H](C)[C@@H](O)CC1=O)[C@H](C)C[C@@H]2OC`: 0.00553; `CO[C@H]1C=CO[C@@]2(C)Oc3c(C)c(O)c4c(O)c(c5c(c4c3C2=O)NC2(CCN(CC(C)C)CC2)N=5)=NC(=O)C(C)=CC=C[C@H](C)[C@H](O)[C@@H](C)[C@@H](O)[C@@H](C)[C@H](OC(C)=O)[C@@H]1C`: 0.0234; `CN(C)S(=O)(=O)c1ccc2c(c1)/C(=C\CCN1CCNCC1)c1ccccc1S2`: 0.0468.
Same read-out and setting: next, `C[C@]12C=CC(=O)C=C1CC[C@@H]1[C@@H]2[C@@H](O)C[C@@]2(C)[C@H]1CC[C@]2(O)C(=O)COC(=O)CCC(=O)O`: -0.0235; `CO[C@H]1C=CO[C@@]2(C)Oc3c(C)c(O)c4c(O)c(c5c(nc6cc(C)ccn65)c4c3C2=O)NC(=O)C(C)=CC=C[C@H](C)[C@H](O)[C@@H](C)[C@@H](O)[C@@H](C)[C@H](OC(C)=O)[C@@H]1C`: -0.00936.
On the same count and under the same terms, under `CC(C)CC(NC(=O)C(COC(C)(C)C)NC(=O)C(Cc1ccc(O)cc1)NC(=O)C(CO)NC(=O)C(Cc1c[nH]c2ccccc12)NC(=O)C(Cc1cnc[nH]1)NC(=O)C1CCC(=O)N1)C(=O)N[C@@H](CCCN=C(N)N)C(=O)N1CCCC1C(=O)NNC(N)=O` (some centres not stated) stands 0.0919 (active); under `CCN(CC)CCOc1ccc(C(=C(Cl)c2ccccc2)c2ccccc2)cc1`, -0.157 (active); under `CO[C@H]1/C=C/O[C@@]2(C)Oc3c(C)c(O)c4c(O)c(c(C=NN5CCN(C6CCCC6)CC5)c(O)c4c3C2=O)NC(=O)/C(C)=C\C=C\[C@H](C)[C@H](O)[C@@H](C)[C@@H](O)[C@@H](C)[C@H](OC(C)=O)[C@@H]1C`, 0.0216.
Regarding `O=C1CN(N=Cc2ccc([N+](=O)[O-])o2)C(=O)N1`, the log fold change Tl+ flux was -0.117 (active).
Same read-out and setting: next, `C=CC1=C(C(=O)O)N2C(=O)[C@@H](NC(=O)C(=NOCC(=O)O)c3csc(N)n3)[C@H]2SC1`: 0.00126; `COCC1=C(C(=O)OC(C)OC(=O)OC(C)C)N2C(=O)[C@@H](NC(=O)C(=NOC)c3csc(N)n3)[C@H]2SC1` (some centres not stated): 0.0178.
